Where “and” joins values, the source holds several entries; their conditions need not be identical. Identical values can stand only once. Results filed as inconclusive are left out. Calls of active or inactive are those of the source. Calls come from the whole dose curve; as a rule, active = well fitted activation curve with a large enough effect; inconclusive = small, poorly fitted or top-dose-only effect; inactive = no such curve, though single readings can be large or run the other way.
biological target: Cellular tumor antigen p53 (Homo sapiens) (UniProt P04637); assay: Primary qHTS for small molecule compounds that upregulate eGFP-tagged delta133p53alpha (in N-terminal) cells. (AID 2060322); settings: NCI-H358 eGFP-delta133p53alpha fluorescence, 24 h; activation: stronger effect = higher value; note: nearly all actives have a fitted effect of over 75% in size;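 for activation: series mostly up to about 56 µM; 0% = DMSO vehicle and 100% = reference activator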
Method in brief: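 NCI-H358 cells pre-induced 24 h with 10 ng/ml doxycycline to express N-terminal eGFP-delta133p53alpha, then dosed 24 h at 37C without doxycycline; fixed, Hoechst-stained, GFP intensity by laser scanning cytometry, normalized to DMSO (0%) and 57.5 uM 5-azacytidine (100%).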
Potency is the fitted concentration of half-maximal effect.

Chain of Cellular tumor antigen p53 (Homo sapiens) (P04637 whole entry, looked up): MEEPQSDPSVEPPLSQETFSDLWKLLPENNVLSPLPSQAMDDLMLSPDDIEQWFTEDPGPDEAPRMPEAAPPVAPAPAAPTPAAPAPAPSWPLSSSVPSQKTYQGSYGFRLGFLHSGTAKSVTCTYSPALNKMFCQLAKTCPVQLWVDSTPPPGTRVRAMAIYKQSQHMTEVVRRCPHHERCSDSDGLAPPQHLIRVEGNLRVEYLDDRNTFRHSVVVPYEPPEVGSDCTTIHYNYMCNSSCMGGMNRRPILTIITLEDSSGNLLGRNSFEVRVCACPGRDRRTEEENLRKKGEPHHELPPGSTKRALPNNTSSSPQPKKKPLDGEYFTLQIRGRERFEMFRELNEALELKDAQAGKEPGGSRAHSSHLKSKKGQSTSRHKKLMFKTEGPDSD

SMILES | activation | Potency
Cc1noc(NS(=O)(=O)c2ccc(N)cc2)c1C | 9.21% (inactive) and -0.487% (inactive) | –
CC(C)c1onc(-c2c(Cl)cccc2Cl)c1COc1ccc(C=Cc2cccc(C(=O)O)c2)c(Cl)c1 | -0.915% (inactive) | –
CNC(=O)c1c(I)c(NC(C)=O)c(I)c(C(=O)O)c1I | -8.47% (inactive) | –
Cl/C(=C\n1cncn1)c1ccc(Cl)cc1Cl | -2.82% (inactive) | –
COc1cc(NS(=O)(=O)c2ccc(N)cc2)nc(OC)n1 | -0.195% (inactive) | –
CNC(=O)c1ccccc1Sc1ccc2c(C=Cc3ccccn3)n[nH]c2c1 | -28.7% (inactive) | –
Cc1ccc(N)cc1O | – | 28.2 µM (active)
CC1(COc2ccc(CC3SC(=O)NC3=O)cc2)CCCCC1 (stereo not given) | -3.95% (inactive) | –
Nc1ccc([N+](=O)[O-])c(C(F)(F)F)c1 | -10.7% (inactive) | –
COc1ccc2c(c1)c(CC(=O)OCC(=O)O)c(C)n2C(=O)c1ccc(Cl)cc1 | -15.1% (inactive) and 5.95% (inactive) | –
CC1CCC2(OC1)OC1CC3C4CCC5C[C@@H](O[C@@H]6O[C@H](CO[C@@H]7OC[C@@H](O)[C@H](O)[C@H]7O)[C@H](O)[C@H](O)[C@H]6O)CC[C@]5(C)C4CC[C@]3(C)C1C2C (stereo not given in full) | 8.4% (inactive) | –
CC1CC(OC(=O)c2ccccc2O)CC(C)(C)C1 (stereo not given) | -0.565% (inactive) | –
COC(=O)c1cc(S(N)(=O)=O)ccc1OC | -3.95% (inactive) | –
CC[C@]1(O)C[C@H]2CN(CCC3=c4ccccc4=N[C]3[C@@](C(=O)OC)(c3cc4c(cc3OC)N(C)[C@H]3[C@@](O)(C(N)=O)[C@H](O)[C@]5(CC)C=CCN6CC[C@]43[C@@H]65)C2)C1 | 31.2% (inactive) | –
CC(=O)Nc1ccc(S(=O)(=O)Nc2ccc([N+](=O)[O-])cc2)cc1 | -10.7% (inactive) | –
NS(=O)(=O)c1cc2c(cc1Cl)CN(C1CCCCC1)C2=O | 20.9% (inactive) | –
CCOC(=O)Oc1ccc(CCNC(=O)[C@H](CCSC)NC(C)=O)cc1OC(=O)OCC | 16.4% (inactive) | –
COc1ccc(-c2coc3cc(O)ccc3c2=O)cc1 | -10.4% (inactive) | –
c1ccc2c(c1)CCc1ccccc1N2 | 10.7% (inactive) | –
C[C@H](N)[C@H](O)c1cccc(O)c1 | -7.53% (inactive) | –

SMILES | activation | Potency
Cc1ccc2ccc(Cl)cc2n1 | -5.08% (inactive) | –
CNS(=O)(=O)Cc1ccc2[nH]cc(CCN(C)C)c2c1 | -6.69% (inactive) and -7.27% (inactive) | –
O=C1c2ccccc2C(=O)c2c1ccc(O)c2O | -14.2% (inactive) | –
CCCCCCCCCCCCCCCC(=O)OC[C@@H](NC(=O)C(Cl)Cl)[C@H](O)c1ccc([N+](=O)[O-])cc1 | 7.1% (inactive) | –
CCC(=O)NC[C@H](Cc1ccc(OCCc2nc(-c3ccccc3)oc2C)cc1)NC(C)=CC(=O)c1ccc(C(F)(F)F)cc1 | 17.2% (inactive) | –
CN=C(NC#N)NCCSCc1csc(N=C(N)N)n1 | 9.6% (inactive) | –
Nc1ccc(S(=O)(=O)Nc2ncccn2)cc1 | -6.74% (inactive) | –
CC(C)(C)c1ccc(C(=O)CCCCl)cc1 | 3.95% (inactive) | –
NC(=O)NC1N=C([O][Al])NC1=O (stereo not given) | 8.47% (inactive) | –
COc1c(C)c2c(c(O)c1CC=C(C)CCC(=O)O)C(=O)OC2 | -14.1% (inactive) | –
CC(O)CN(CCN(CC(C)O)CC(C)O)CC(C)O (stereo not given) | 22% (inactive) | –
COc1cc(C)c(C=CC(C)=CC=CC(C)=CC(=O)O)c(C)c1C | 21.4% (inactive) | –
COC(=O)c1cccnc1 | -4.18% (inactive) | –
CN(C/C=C/C#CC(C)(C)C)Cc1cccc2ccccc12 | -0.565% (inactive) | –
O=S1(=O)c2cccc3cccc(c23)N1CCCN1CCN(c2ccc(F)cc2)CC1 | 8.47% (inactive) | –
CN(C)CCN1CCN(c2cccc(Cl)c2)C1=O | -13% (inactive) | –
CC1=C(C/C=C(\C)CCC[C@H](C)CCC[C@H](C)CCCC(C)C)C(=O)c2ccccc2C1=O | 18.6% (inactive) | –
CC(C(=O)O)c1cccc(Oc2ccccc2)c1 (stereo not given) | 32.2% (inactive) | –
CCOC(=O)C(=O)CCc1ccccc1 | 10% (inactive) | –
O=C(/C=C/c1ccccc1)OCc1ccccc1 | -23.2% (inactive) | –
